Growth inhibition call data for 37 compounds are collected here from the antibiotic and cytotoxicity screens of Wong et al. (2023).

Molecules are shown by their SMILES. In all, about 39,000 compounds went through this assay and about 500 (1.3%) were called active. The sample as a whole holds a higher share of actives than the screen did.

The test system of the assay is S. aureus RN4220. The assay can be described thus: growth inhibition call (relative growth <= 0.2). The following applies: 50 µM.
On to `Cc1onc(-c2ccccc2)c1C#N`, for which the growth inhibition call was “inactive”. On to `CC1(C)S[C@@H]2[C@H](NC(=O)[C@H](N)c3ccc(O)cc3)C(=O)N2[C@H]1C(=O)O`, for which the growth inhibition call was “active”. With `CON=C(C(=O)NC1C(=O)N2C(C(=O)OCOC(=O)C(C)(C)C)=C(C=Cc3scnc3C)CSC12)c1csc(N)n1` (configuration not stated) the entry was “active”; with `C[C@H]1CN([C@@H](C)CO)S(=O)(=O)c2ccc(C#CCN(C)C)cc2O[C@H]1CN(C)Cc1cccnc1`, “inactive”. In the case of `C[C@H](CO)N1C[C@H](C)[C@H](CN(C)Cc2ccc(-c3ccccc3)cc2)Oc2c(NS(=O)(=O)c3ccc(F)cc3)cccc2C1=O` it was “inactive”; in that of `Cc1noc(C)c1NC(=O)N(C)C[C@H]1Oc2ccc(NS(=O)(=O)c3c(C)noc3C)cc2CC(=O)N([C@H](C)CO)C[C@H]1C`, “inactive”.

Turning to `COc1ccc(CCN2C(=O)[C@@]3(Cc4ccccc42)c2ccccc2C(=O)N(C2CCCCC2)[C@H]3c2ccc(CO)cc2)cc1`, the growth inhibition call is “inactive”. With `O=C(CN1C(=O)c2cccc3cccc(c23)C1=O)N1CCN(CCN2C(=O)[C@@H]3[C@@H](C2=O)[C@@H]2C=C[C@@H]3C2)CC1` the entry was “inactive”; with `CNC(=O)c1cccc(NC(=S)NC)c1`, “inactive”. With `CCn1cc(C(=O)O)c(=O)c2cc(F)c(N3CCNC(C)C3)c(F)c21.Cl` (configuration not stated) the entry was “active”.

Regarding `C[C@H]1CN([C@@H](C)CO)S(=O)(=O)c2ccc(C#CC3(O)CCCC3)cc2O[C@H]1CN(C)C(=O)Cc1ccccc1`, the growth inhibition call was “inactive”. For the compound `Cc1noc(C)c1S(=O)(=O)N(C)C[C@H]1OCCCC[C@@H](C)Oc2ccc(NC(=O)Nc3ccc(F)cc3)cc2C(=O)N([C@@H](C)CO)C[C@@H]1C`, the growth inhibition call is “inactive”. Turning to `C/C=C/c1ccc2c(c1)O[C@@H](CN(C)C(=O)c1ccc3c(c1)OCO3)[C@@H](C)CN([C@@H](C)CO)S2(=O)=O`, the growth inhibition call is “inactive”.

As to `O=P(O)(O)CN(CCN(CP(=O)(O)O)CP(=O)(O)O)CP(=O)(O)O`, the growth inhibition call was “inactive”. For `O=C(C[C@@H]1CC[C@H]2[C@@H](COC[C@@H](O)CN2C(=O)Nc2ccc(Cl)c(Cl)c2)O1)NCc1ccncc1`, the growth inhibition call was “active”. With `C[C@H](O)C#Cc1ccc2c(c1)O[C@H](CN(C)C(=O)c1ccccc1)[C@H](C)CN([C@H](C)CO)S2(=O)=O` the entry was “inactive”; with `O=C(Nc1cc(Cl)cc(Cl)c1O)c1c(O)c(Cl)cc(Cl)c1Cl`, “active”; with `Cc1noc(C)c1S(=O)(=O)N(C)C[C@@H]1OCCCC[C@@H](C)Oc2ccc(NC(=O)Nc3ccc(C(F)(F)F)cc3)cc2C(=O)N([C@@H](C)CO)C[C@@H]1C`, “inactive”.

Consider `CCCC#Cc1ccc2c(c1)O[C@@H](CN(C)C(=O)c1cnccn1)[C@@H](C)CN([C@@H](C)CO)S2(=O)=O`, for which the growth inhibition call is “inactive”. With `O=C1CN(/N=C/c2ccc([N+](=O)[O-])o2)C(=O)N1` the entry was “active”; with `COc1ccc([C@@H](NC(=O)C2CCN(CCOc3ccc(Cl)cc3Cl)CC2)c2ccccn2)cc1`, “inactive”; with `C[C@@H]1CN([C@@H](C)CO)C(=O)c2cccc(NS(C)(=O)=O)c2O[C@H]1CN(C)C(=O)Nc1ccc(F)cc1`, “inactive”.

As for `NC[C@H]1O[C@H](O[C@H]2[C@@H](O[C@@H]3O[C@H](CO)[C@@H](O)[C@H]3O)[C@@H](O)[C@H](N)C[C@@H]2N)[C@H](N)[C@@H](O)[C@@H]1O`, the growth inhibition call was “inactive”. In the case of `CCC1OC(=O)C(C)C(OC2CC(C)(OC)C(O)C(C)O2)C(C)C(OC2OC(C)CC(N(C)C)C2O)C(C)(OC)CC(C)C(=O)C(C)C(O)C1(C)O` (configuration not stated) it was “active”. With `CC[C@@H]1OC(=O)[C@H](C)[C@@H](O[C@H]2C[C@@](C)(OC)[C@@H](O)[C@H](C)O2)[C@H](C)[C@@H](O[C@@H]2O[C@H](C)C[C@H](N(C)C)[C@H]2O)[C@](C)(O)C[C@@H](C)/C(=N\OCOCCOC)[C@H](C)[C@@H](O)[C@]1(C)O` the entry was “active”; with `CN(C)c1cc[n+](C(=O)N2CCOCC2)cc1`, “inactive”; with `Cc1ccc(S(=O)(=O)Nc2ccc3c(c2)C(=O)N([C@@H](C)CO)C[C@@H](C)[C@H](CN(C)S(=O)(=O)c2ccc(C)cc2)OCCCC[C@H](C)O3)cc1`, “inactive”. In the case of `CCCNC(=O)N1C[C@]2(CCN(CC2)S(=O)(=O)c2ccccc2)c2c(n(c3cc(ccc23)OC)C)[C@@H]1CO` it was “inactive”; in that of `COC1CC(OC2C(C)=CCC3CC(CC4(CCC(C)C(C5CCCCC5)O4)O3)OC(=O)C3C=C(C)C(=NO)C4OCC(=CC=CC2C)C34O)OC(C)C1O` (configuration not stated), “inactive”; in that of `C[C@H]1CN([C@@H](C)CO)C(=O)Cc2cc(NS(=O)(=O)c3cccs3)ccc2O[C@@H]1CN(C)C(=O)Nc1cccc2ccccc12`, “inactive”. As for `NCC1OC(OC2C(N)CC(N)C(O)C2OC2OC(CO)C(O)C2O)C(N)C(O)C1O.O=S(=O)(O)O` (configuration not stated), the growth inhibition call is “inactive”. Turning to `COC1=C2C[C@H](C)C[C@H](OC)[C@@H](O)[C@H](C)/C=C(\C)[C@H](OC(N)=O)[C@H](OC)/C=C/C=C(\C)C(=O)NC(=CC1=O)C2=O`, the growth inhibition call is “inactive”.

For the compound `O=C(O)C1C(=CCO)OC2CC(=O)N21.[LiH]` (configuration not stated), the growth inhibition call was “active”. In the case of `Cc1cc(OC(=O)c2c(C)cc(O)cc2O)cc(O)c1C(=O)O` it was “inactive”. In the case of `CO/N=C(\C(=O)N[C@@H]1C(=O)N2C(C(=O)O)=C(CSC(=O)c3ccco3)CS[C@H]12)c1csc(N)n1` it was “active”; in that of `CCCCCC=CCCC(=O)NC1C(Oc2c3cc4cc2Oc2ccc(cc2Cl)C(OC2OC(CO)C(O)C(O)C2NC(C)=O)C2NC(=O)C(NC(=O)C4NC(=O)C4NC(=O)C(Cc5ccc(c(Cl)c5)O3)NC(=O)C(N)c3ccc(O)c(c3)Oc3cc(O)cc4c3)c3ccc(O)c(c3)-c3c(OC4OC(CO)C(O)C(O)C4O)cc(O)cc3C(C(=O)O)NC2=O)OC(CO)C(O)C1O` (configuration not stated) [TEICOPLANIN [A(2-1) shown]], “active”; in that of `CC(C)(C)CC(C)(C)c1ccc(OCCOCC[N+](C)(C)Cc2ccccc2)cc1.[Cl-]`, “active”.
